Hits are enriched below; roughly 6.2% of the tested compounds scored in any of these assays.
KB-3-1 cytotox – qHTS assay for MDR1-selective chemotherapeutics: Primary screen using the parental adenocarcinoma cell KB-3-1; hit rate 1.4% among 400,000; KB-3-1 viability, CellTiter-Glo ATP luminescence, 72 h; AID 1347075, 2019; Potency, µM (top dose mostly 46.1 µM), usual class: cytotoxic; also: % is scaled to controls: 0 for no effect and ±100 for the full control effect; nearly all actives have a fitted effect of over 60% in size
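Viability of parental KB-3-1 cells, measured by CellTiter-Glo luminescence, followed a 72 h incubation at 37 °C with pinned compounds in phenol-red-free DMEM containing 10% FBS.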
KB-V1 MDR tox – qHTS assay for MDR1-selective chemotherapeutics: Primary screen using the drug-selected MDR subline cells KB-V1 | KB-V1 MDR cells viability, CellTiter-Glo, 72 h | Potency, µM (highest dose often 46.1 µM), most hits filed as cytotoxic | hit rate 3.4% among 400,000 | AID 1347076, 2019; also: % is scaled to controls: 0 for no effect and ±100 for the full control effect; nearly all actives have a fitted effect of over 60% in size
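Cytotoxicity via CellTiter-Glo luminescence after 72 h compound exposure at 37 degrees C. Cells: drug-selected KB-V1 line, DMEM phenol-red free plus 10% FBS. Compounds tested at multiple concentrations; normalized data fitted to concentration-effect curves.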
S2 tox – Viability Counterscreen for Primary qHTS for Inhibitors of ATXN expression | AID 651635, 2014 | S2 cells (HEK-293 line with an ATXN2-luciferase reporter) viability, CellTiter-Fluor protease fluorescence, 24 h | Potency, µM (top dose mostly 56.7 µM), actives largely listed as cytotoxic | hit rate 0.49% among 400,000; also: nearly all actives have a fitted effect of over 40% in size
ATXN2 expr inh – Primary qHTS for Inhibitors of ATXN expression | AID 1745845, 2022 | HEK-293 ATXN2-luciferase reporter, luminescence, 24 h | Potency, µM (top dose mostly 57 µM), inactives show top-dose activity change, negative = inhibition, hits mostly inhibitors | hit rate 0.72% among 360,000; also: % is scaled to controls: 0 for no effect and ±100 for the full control effect; nearly all actives have a fitted effect of over 55% in size
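ATXN2-luciferase reporter cells (luciferase flanked by upstream and downstream ATXN2 gene portions) were treated 24 h at 37 °C with compounds at up to 57 uM. SteadyGlo luminescence gave expression; GF-AFC fluorescence gave viability.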
HT1080 IDH1KD tx – qHTS for induction of synthetic lethality in tumor cells producing 2HG: qHTS for the HT-1080-IDH1KD cell line. Potency, µM (titrated, usually from 46.1 µM), without a hit: at the top dose activity, negative = toxicity, actives largely listed as cytotoxic. hit rate 2% among 360,000. HT-1080 IDH1 knockdown viability, ATP luminescence, 48 h. AID 686971, 2013;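 also: 0% = DMSO wells and -100% = cell-free medium wells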
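CellTiter-Glo luminescence after 48 h compound exposure at 37 degrees C of IDH1-knockdown HT-1080 cells in 5% FBS RPMI. %Activity scaled between DMSO wells and cell-free media wells, with curves fitted and assigned curve classes.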
HT1080-NT tox – qHTS for induction of synthetic lethality in tumor cells producing 2HG: qHTS for the HT-1080-NT fibrosarcoma cell line | hit rate 1.6% among 360,000 | Potency, µM (highest dose often 46.1 µM), inactives show at the highest dose activity, negative = less viability, hits mostly cytotoxic | HT-1080-NT fibrosarcoma viability, CellTiter-Glo ATP luminescence, 48 h | AID 686970, 2013;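 also: NT is the 2HG producing partner of a matched IDH1 knockdown line; 0% = DMSO-treated cells and -100% = media-only wells without cells; nearly all actives have a fitted effect of over 55% in size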
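Viability by CellTiter-Glo luminescence after 48 h compound exposure at 37C of HT-1080-NT cells (750/well, RPMI, 5% FBS). % activity scaled between DMSO wells and medium-only wells, then curve-fitted and categorized by curve class.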
* marks the source's active call; other numbers are inactive results; i = inactive; ? = inconclusive; / = no result shown. Calls follow the shape of the dose curve; as a rule, active = well fitted curve in the direction sought with a large enough effect; inconclusive = small, poorly fitted or top-dose-only effect, or another doubt; inactive = no such curve, though single readings can be large; an effect the other way counts as inactive or inconclusive. Potency is read from the fitted curve at half-maximal effect.

SMILES | KB-3-1 cytotox | KB-V1 MDR tox | S2 tox | ATXN2 expr inh | HT1080 IDH1KD tx | HT1080-NT tox
Cc1sc(NC(=O)CN2CCOCC2)nc1-c1ccc2c(c1)CCN2S(=O)(=O)c1ccccc1 | ? | 4.11µM* | i | -21.4% | ? | ?
COc1cccc(-c2sc3ccccc3c2-c2ccc(OCCN3CCCCC3)cc2)c1 | ? | ? | / | ? | -15.1% | -8.3%
O=C(N1CCN(c2cccc(Cl)c2)CC1)C1(c2cccs2)CCOCC1 | ? | 4.61µM* | i | -22.3% | -0.3% | 1.7%
Cc1cc(NC2CCCCC2)nc(NCc2ccccc2)n1 | ? | i | ? | ? | ? | ?
O=C(/C=C/c1ccccc1)Nc1ccc(Br)cn1 | 5.17µM* | i | ? | -16.5% | 5.17µM* | 6.51µM*
CCN(CC)c1ccc(/C=C/c2ccnc3ccccc23)cc1 | ? | i | / | / | / | /
CCN(CC)CCCNc1ccc2ncn3c4ccc(O)cc4c(=O)c1c23 | 23.1µM* | ? | ? | ? | ? | -24.1%
CCC1CN(CCNC(=O)c2ccc3c(c2)OCCO3)Cc2cc(OC)ccc2O1 (centres undefined) | / | / | i | / | / | /
CCCOc1ccc(F)cc1-c1cc(C(=O)Nc2ccc(C(C)C)cc2)[nH]n1 | ? | i | ? | ? | 23.1µM* | ?
COc1cccc(N/C(SC)=C(/C#N)C(=O)NCc2cccs2)c1 | i | ? | / | -13.8% | -10.5% | -4.0%
C=C1C(=O)OC2C1CCC(C)=C1C(=O)C3OC3(C)C12 (centres undefined) | ? | ? | 8.91µM* | 7.08µM* | 16.4µM* | ?
O=C(N/N=C/c1ccc(Br)s1)c1cccnc1 | i | i | i | 2.8% | 11.4% | 9.7%
COc1cc2ncnc(Nc3cc(Br)c(O)c(Br)c3)c2cc1OC | / | / | / | -8.7% | / | /
CCc1sc(C(=O)NCc2cc(C)n(C)n2)cc1Br | i | i | i | -1.5% | 15.8µM* | ?
COc1ccc(Nc2nc(C)nc3sc4c(c23)CCC4)cc1O | ? | 5.8µM* | ? | -3.2% | -13.1% | ?
Cc1cc(Cl)ccc1OCC(=O)NCC1Cc2cc(-c3cnccn3)ccc2O1 (centres undefined) | / | / | i | / | / | /
CCC(=O)NCC[C@@H]1CCc2ccc3c(c21)CCO3 | / | / | / | -14.8% | / | /
CCS(=O)(=O)c1ncc(Cl)c(C(=O)Nc2ccccc2OC)n1 | 2.59µM* | ? | / | ? | ? | -16.8%
COc1cccc(N=NC2C(=O)N(C(N)=S)N=C2C)c1 (centres undefined) | i | i | i | 73.9% | -5.9% | 25.9µM*
COc1ccc(OCc2nc3c4c(ncn3n2)-c2ccccc2CC42CCCC2)cc1 | i | 11.6µM* | i | 1.1% | 13.3% | 5.5%
Cc1cc2cc(CN(Cc3ccco3)S(=O)(=O)c3c(C)ccc4nsnc34)c(=O)[nH]c2cc1C | 3.26µM* | 1.64µM* | ? | ? | ? | ?
O=C1c2ccccc2-c2onc3ccc(N4CCCC4)c1c23 | ? | ? | 23.8µM* | ? | ? | ?
COc1cc2nc(-c3cc(F)ccc3O)nc(N[C@@H]3CNC[C@@H]3C(C)(C)O)c2cc1OC | / | / | / | 21.7µM* | / | /
O=C(Nc1cccc(-c2cccc(Cl)c2)c1)C1CCN(CC2CCOC2)CC1 (centres undefined) | ? | i | i | -23.3% | ? | 18.4µM*
Cc1ccc(NC(=O)c2cc(=O)c3ccccc3o2)cc1S(=O)(=O)N1CCCCC1 | ? | 9.2µM* | i | -38.8% | ? | -24.1%

High-throughput results as filed in PubChem BioAssay.
